SMILES strings stand for the structures. Among all 290,000 compounds or so, about 3,000 (1%) were called active. This is one part of a sample in which actives are shown more often than they occur. No rule for the calls is given here.

In PubChem BioAssay AID2014 (Sanford-Burnham Center for Chemical Genomics, 2009) one finds inhibition data, which are given here for 60 compounds.

The target of the assay is Polyadenylate-binding protein 1 (Homo sapiens) (UniProt P11940). Description: PABP poly(A) RNA binding inhibitors, primary screen, biochemical, fluorescence polarization, uHTS (AID 2014).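 Also: calls also rest on retests at 20 µM and on dose response follow-up.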 To be noted: stronger effect = higher value.
Sequence of Polyadenylate-binding protein 1 (Homo sapiens) (P11940 whole entry, looked up): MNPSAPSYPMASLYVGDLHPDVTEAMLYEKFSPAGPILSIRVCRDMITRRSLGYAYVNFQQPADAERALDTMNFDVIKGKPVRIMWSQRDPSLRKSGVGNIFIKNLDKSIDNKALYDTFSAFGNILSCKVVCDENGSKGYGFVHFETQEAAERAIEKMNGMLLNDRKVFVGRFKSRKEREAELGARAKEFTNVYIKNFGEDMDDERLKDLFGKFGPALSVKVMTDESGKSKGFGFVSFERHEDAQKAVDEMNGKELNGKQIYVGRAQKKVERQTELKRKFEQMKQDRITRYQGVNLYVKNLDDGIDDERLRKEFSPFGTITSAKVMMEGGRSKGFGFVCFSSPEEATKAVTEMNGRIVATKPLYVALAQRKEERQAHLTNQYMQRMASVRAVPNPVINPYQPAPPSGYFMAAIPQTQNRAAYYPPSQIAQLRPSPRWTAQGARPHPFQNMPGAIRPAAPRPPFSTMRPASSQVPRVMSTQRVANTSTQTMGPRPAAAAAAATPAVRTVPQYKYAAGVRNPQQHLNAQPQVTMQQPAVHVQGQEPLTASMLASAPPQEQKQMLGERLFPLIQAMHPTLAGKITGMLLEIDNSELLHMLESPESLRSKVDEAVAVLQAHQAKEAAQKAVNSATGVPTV

One may read the inhibition as the drop in the measured response relative to a control, in per cent. For the compound `CCc1nnc(NC(=O)CCC(=O)N2CCN(c3cc(C)ccc3C)CC2)s1`, the inhibition (at 35 µM) is 11.5% (inactive).

Consider `Fc1cc(F)c2nc(N3CCOCC3)sc2c1`, for which the inhibition (at 35 µM) is 6.9% (inactive).

Turning to `O=C(/C=C/c1ccco1)NC(=S)N1CCCCC1`, the inhibition (at 35 µM) was 1.1% (inactive).

For the compound `S=C(NCCc1ccccc1)N1CCn2cccc2C1c1ccncc1` (centres undefined), the inhibition (at 35 µM) is 6.4% (inactive).

On to `CN1/C(=C\C=C2\N=C(c3ccc(F)cc3)OC2=O)C(C)(C)c2ccccc21`, for which the inhibition (at 35 µM) was 120% (active) and the inhibition (confirmation repeats, at 20 µM) amounted to 105%.

As to `O=C1CCN(CCc2ccccc2)CCN1CCOc1ccccc1`, the inhibition (at 35 µM) was 7.2% (inactive).

For the compound `O=C(COC(=O)CCC(=O)c1cccs1)NCc1ccco1`, the inhibition by setting is: (at 35 µM) 35.9% (inactive); (confirmation repeats, at 20 µM) 32.9%.

Take `O=C(CCCN1C(=O)/C(=C\c2ccco2)SC1=S)Nc1cccc2ccccc12`: the inhibition is 4.3% (inactive) (at 35 µM) and -3.6% (confirmation repeats, at 20 µM).

Turning to `Cc1ccc(-n2c(C)cc(/C=N/Nc3ccc([N+](=O)[O-])cn3)c2C)c(C)c1`, the inhibition (at 35 µM) was 10.5% (inactive).

Take `O=C(CSc1ccc(-c2ccco2)nn1)Nc1cccc(F)c1`: the inhibition (at 35 µM) is -7.4% (inactive).

Turning to `Cc1cc([N+](=O)[O-])ccc1NC(=O)C1CCCO1` (centres undefined), the inhibition (at 35 µM) is -5.5% (inactive).

On to `COc1ccc(-c2ocnc2C(=O)Nc2ccc3c(c2)CCC3)cc1`, for which the inhibition (at 35 µM) was 5.3% (inactive).

As for `CC[C@H]1CN2CCc3cc(OC)c(OC)cc3[C@@H]2C[C@@H]1C[C@H]1NCCc2cc(OC)c(OC)cc21`, the inhibition (at 35 µM) was 1.5% (inactive).

As to `C=CCn1c(=S)[nH]c2scc(-c3ccco3)c2c1=O`, the inhibition (at 35 µM) was 69.3% (active).

Take `O=C(Nc1cccnc1Cl)c1cc(-c2ccccc2O)on1`: the inhibition (at 35 µM) was -6.2% (inactive).

With `Cc1ccc(S(=O)(=O)NC(=O)c2cccc(C)c2)cc1`, for the setting “at 35 µM”, the inhibition was 4.3% (inactive).

In the case of `CN1C(=O)/C(=C/c2ccco2)SC1=Nc1cccc(C(=O)O)c1`, the inhibition reads like this: (at 35 µM) -1.6% (active); (confirmation repeats, at 20 µM) 78.4%.

As for `C=CCn1c(SCc2csc(C)n2)nc2scc(-c3ccc(C)o3)c2c1=O`, where the note is “at 35 µM”, the inhibition was 6.5% (inactive).

For the compound `COCc1cc(C)n(CC(=O)NCC2CCCO2)c(=O)c1C#N` (centres undefined), the inhibition (at 35 µM) was -1.9% (inactive).

With `CC(C)(C)OC(=O)NNc1c2ccccc2nc2ccccc12`, under “at 35 µM”, the inhibition is -1.9% (inactive).

In the case of `CCC(=O)Nc1ccc(S(=O)(=O)Nc2c(NC)c3ccccc3oc2=O)cc1`, where the note is “at 35 µM”, the inhibition was 0.6% (inactive).

As for `C/C(=N\NC(=O)CC(C)C)c1c(C(F)(F)F)[nH]n(-c2nc3ccccc3s2)c1=O`, where the note is “at 35 µM”, the inhibition was -1.1% (inactive).

Turning to `COc1ccccc1N(CC(=O)Nc1ccccc1C(=O)N1CCCC1)S(C)(=O)=O`, the inhibition (at 35 µM) was 0.7% (inactive).

On to `Cc1ccc2c(cnn2C(=O)CCC(=O)NC2CCCC2)c1`, for which the inhibition (at 35 µM) is -2.1% (inactive).

For the compound `CO/N=C(\N)c1ccc([N+](=O)[O-])cc1`, the inhibition (at 35 µM) was -0.6% (inactive).

For `CCN(CC)c1ccc2oc(=O)c(C)nc2c1`, the inhibition (at 35 µM) was 116% (active) and the inhibition (confirmation repeats, at 20 µM) amounted to 62.7%.

Take `Cc1cccc(Nc2nc(-c3ccccc3)cs2)n1`: where the note is “at 35 µM”, the inhibition is 3.3% (inactive).

As to `COc1ccc(C(=O)NC2=NCCS2)c(OC)c1`, where the note is “at 35 µM”, the inhibition is -7.6% (inactive).

On to `Cc1nc(N2CCOCC2)sc1C(=O)NN`, for which the inhibition (at 35 µM) was 18.5% (inactive).

On to `CCCc1ccc(OCCNC(=O)c2ccccc2Br)cc1`, for which, where the note is “at 35 µM”, the inhibition was 1.2% (inactive).

With `Cc1cc(/C=C2\SC(=Nc3ccc(N4CCOCC4)cc3)N(C)C2=O)c(C)n1-c1cccnc1`, the inhibition (at 35 µM) is 0.7% (inactive).

Turning to `Cc1cccc(NC(=O)Cc2ccc(Br)cc2)n1`, the inhibition (at 35 µM) was -9.8% (inactive).

In the case of `CCOC(=O)[C@@H]1[C@H]2COc3cc(OC)ccc3[C@@H]2N2C(=O)N(c3cccc(C)c3)C(=O)[C@@]12C`, where the note is “at 35 µM”, the inhibition is 7.6% (inactive).

For `O=C1CC(N2CCN(c3ccc(F)cc3)CC2)C(=O)N1c1ccccc1` (centres undefined), the inhibition (at 35 µM) was 48.8% (inactive).

Take `Cc1ccc(C(=O)O)cc1-c1ccc(/C=C2\SC(=O)N(CC(=O)Nc3ccc4c(c3)OCO4)C2=O)o1`: the inhibition (at 35 µM) is 62.5% (active).

Regarding `CCOC(=O)CC1COCCN1C(=O)c1cc(COc2ccc(F)c(F)c2)on1` (centres undefined), the inhibition (at 35 µM) was 1.8% (inactive).

`Cc1ccc(Cc2cnc(N)s2)o1`: the inhibition was 47.2% (active) (at 35 µM) and 56.6% (confirmation repeats, at 20 µM).

Turning to `CN(C(=O)COC(=O)c1nc(Cl)ccc1Cl)C1CCS(=O)(=O)C1` (centres undefined), the inhibition (at 35 µM) was 1.3% (inactive).

For `CC(C)c1ccccc1OCC(O)CN(CC(O)COc1cccc2ccccc12)C(C)C` (centres undefined), where the note is “at 35 µM”, the inhibition was 5.7% (inactive).

For the compound `Cc1ccc(N=C2NC(=O)/C(=C/C=C/c3ccco3)S2)cc1C`, the inhibition runs as follows: (at 35 µM) -2.9% (active); (confirmation repeats, at 20 µM) 92%.

As to `COC(=O)[C@H](Cc1ccccc1)NC(=O)Nc1ccc(OC)cc1`, the inhibition (at 35 µM) is -6.6% (inactive).

Regarding `CCCC1=Nc2cc(C(=O)NCCN3CCCC3)ccc2Sc2ccccc21`, under “at 35 µM”, the inhibition was -16.5% (inactive).

`CCc1ccc(OCC2c3cc(OC)c(OC)cc3CCN2C(C)=O)cc1` (centres undefined): where the note is “at 35 µM”, the inhibition is 6.8% (inactive).

With `O=C(CCN1C(=O)[C@@H]2Cc3ccccc3CN2C1=O)NCCc1ccccc1`, the inhibition (at 35 µM) was 58.8% (active).

`COc1ccccc1C1=Nc2cccc3cccc(c23)N1`: the inhibition was 65.3% (active) (at 35 µM) and 86.4% (confirmation repeats, at 20 µM).

For `COc1ccccc1-c1noc(CSc2nc(C)cc(=O)[nH]2)n1`, the inhibition (at 35 µM) was 56.6% (active).

As for `COc1cccc(/C=C2\Sc3ccc(C(=O)NCC4CCCO4)cc3N(C)C2=O)c1` (centres undefined), where the note is “at 35 µM”, the inhibition is 8.6% (inactive).

With `O=C(C[n+]1ccccc1)N/N=C/c1ccc(O)cc1`, the inhibition (at 35 µM) was -10% (inactive).

Consider `COCc1ccc(CN2CCC(Oc3ccc(C(=O)NCc4ccccn4)cc3)CC2)o1`, for which the inhibition (at 35 µM) was -1.3% (inactive).

Turning to `O=C(c1cccs1)N(C(=O)c1cccs1)c1ccccn1`, the inhibition (at 35 µM) was 0.2% (inactive).

For the compound `COCCCNC(=O)Cc1ccc(-n2c(C)nc3cccnc32)cc1`, the inhibition is, setting by setting: (at 35 µM) 36% (inactive); (confirmation repeats, at 20 µM) 12%.

As for `COc1ccc(NC(=O)/C(C#N)=C\c2cc(OC)c(OCc3ccc(C(=O)O)cc3)cc2Br)cc1`, the inhibition (at 35 µM) was 7.9% (inactive).

In the case of `CCOC(=O)C1(Cc2cccc(OC)c2)CCCN(C(=O)CCSC)C1` (centres undefined), the inhibition (at 35 µM) was 15.2% (inactive).

Take `CCc1nnc(NC(=O)c2nc3nccc(C)n3n2)s1`: the inhibition (at 35 µM) is -2.3% (inactive).

Take `CC(=O)c1ccc(OC(=O)N2CCOCC2)cc1`: for the setting “at 35 µM”, the inhibition was -1.2% (inactive).

As for `COc1cc(OC)cc(C(=O)NCCSCc2ccc(Cl)cc2)c1`, the inhibition (at 35 µM) was -3.9% (inactive).

As to `COc1ccc(N(Cc2ccc(N(C)C)cc2)C(=O)c2ccc(S(C)(=O)=O)cc2)cc1`, the inhibition (at 35 µM) is -1.6% (inactive).

For the compound `c1ccc(CSc2nnc(-c3ccco3)c(-c3ccco3)n2)cc1`, under “at 35 µM”, the inhibition was 74.8% (active).

As for `COc1cc(/C=C(/NC(=O)c2ccccc2)C(=O)Nc2cccc(O)c2)c([N+](=O)[O-])cc1OC`, the inhibition (at 35 µM) was -0.9% (inactive).

For `CN(C)CCN(C(=O)C1CCCCC1)c1nc2cc3c(cc2s1)OCO3`, the inhibition (at 35 µM) was 11% (inactive).
